The source of these data is PubChem BioAssay (EPA / NIEHS).

Calls of active or inactive are those of the source. The calls were made as follows: active = hit-call score of the fitted dose curve at least 0.9, where 1 is the maximum; inactive = score below 0.9.

What all share (settings): primary human HUVEC with PBMC; actives raise or lower the signal
Read-out in assay [1]: Monocyte Chemoattractant Protein-1 (MCP1), CCL2 (gene 6347)
The assay is described as follows: BSK_LPS_MCP1: BioMAP Diversity Plus: LPS Assay for Monocyte Chemoattractant Protein-1 (MCP1) Biomarker Activity (AID 2283081).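 As to AC50: co-culture stimulated with LPS; secreted MCP-1 protein quantified by ELISA in culture supernatant.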 A digest of the protocol: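 HUVEC plus PBMC co-culture (human primary cells, LPS system) exposed to test chemical for 24 h; MCP-1 measured by ELISA. Bidirectional curve fitting against DMSO baseline; parallel SRB total-protein staining flags overt cytotoxicity.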

Assay [2] in a line: BSK_LPS_PGE2: BioMAP Diversity Plus: LPS Assay for Prostaglandin E2 (PGE2) Biomarker Activity (AID 2283082). In a few lines: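 PGE2 release measured by ELISA in an LPS-activated co-culture of human umbilical vein endothelial cells and peripheral blood mononuclear cells, read at 24 h post-dosing. DMSO served as baseline for bidirectional curve fitting.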
Read-out in assay [3]: Macrophage colony-stimulating factor (MCSF), CSF1 (gene 1435)
Description: BSK_LPS_MCSF: BioMAP Diversity Plus: LPS Assay for Macrophage colony-stimulating factor (MCSF) Biomarker Activity (AID 2283083). In a few lines: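 Human umbilical vein endothelial cells co-cultured with peripheral blood mononuclear cells were exposed to compound for 24 h. M-CSF levels were measured by ELISA, and bidirectional curve fitting used DMSO as the negative control and baseline.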

Read-out in assay [4]: Tissue Factor, F3 (gene 2152)
Description: BSK_LPS_TissueFactor: BioMAP Diversity Plus: LPS Assay for Tissue Factor Biomarker Activity (AID 2283084). A digest of the protocol:
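Human umbilical vein endothelial cells co-cultured with peripheral blood mononuclear cells were dosed and stimulated with LPS. Cell-surface CD142 was quantified by ELISA at 24 h. Activity was fitted bidirectionally against DMSO baseline.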

Read-out in assay [5]: Tumor necrosis factor (Homo sapiens) (UniProt P01375)
The assay is described as follows: BSK_LPS_TNFa: BioMAP Diversity Plus: LPS Assay for Tumour Necrosis Factor alpha (TNFa) Biomarker Activity (AID 2283085).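 As to AC50: TNFa protein level quantified by ELISA in the co-culture.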 A digest of the protocol: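 TNFa was quantified by ELISA in LPS-activated co-cultures of human endothelial cells and PBMC, 24 h post-dosing. Both increases and decreases versus DMSO were fitted.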

Read-out in assay [6]: Vascular cell adhesion molecule 1 (VCAM1), VCAM1 (gene 7412)
Description: BSK_LPS_VCAM1: BioMAP Diversity Plus: LPS Assay for Vascular cell adhesion molecule 1 (VCAM1) Biomarker Activity (AID 2283086). A digest of the protocol:
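VCAM-1 quantified by ELISA in an LPS-activated co-culture of human endothelial cells and peripheral blood mononuclear cells, read 24 h post-treatment. Fitted in both directions versus DMSO; parallel SRB staining flags overt cytotoxicity.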

Read-out in the next assay: CD38, CD38 (gene 952)
Description: BSK_SAg_CD38: BioMAP Diversity Plus: SAg Assay for CD38 Biomarker Activity (AID 2283087). In a few lines:
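CD38 quantified by ELISA (fluorescence) in a superantigen-activated endothelial cell–PBMC co-culture at 24 h post-dose. Activity fitted in both directions relative to DMSO; parallel SRB and Alamar Blue cytotoxicity read-outs.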

Read-out in a further assay: CD40, CD40 (gene 958)
The assay is described as follows: BSK_SAg_CD40: BioMAP Diversity Plus: SAg Assay for CD40 Biomarker Activity (AID 2283088). A digest of the protocol:
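Human umbilical vein endothelial cells co-cultured with PBMC; CD40 levels measured by ELISA with fluorescence read-out 24 h after chemical dosing. Gain or loss of signal fitted bidirectionally against DMSO baseline.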

Read-out in the next assay: CD69, CD69 (gene 969)
The assay is described as follows: BSK_SAg_CD69: BioMAP Diversity Plus: SAg Assay for CD69 Biomarker Activity (AID 2283089). In a few lines:
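Primary human vascular co-culture (umbilical vein endothelium with peripheral blood mononuclear cells) exposed to test chemical for 24 h. CD69 levels quantified by fluorescence ELISA; DMSO served as negative control for bidirectional fitting.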

Read-out in assay [7]: Monocyte Chemoattractant Protein-1 (MCP1), CCL2 (gene 6347)
The assay is described as follows: BSK_SAg_MCP1: BioMAP Diversity Plus: SAg Assay for Monocyte Chemoattractant Protein-1 (MCP1) Biomarker Activity (AID 2283090). In a few lines: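 Values derive from bidirectional fitting of ELISA-measured MCP1 against DMSO controls. Readings were taken 24 h after dosing human vascular endothelial cells co-cultured with peripheral blood mononuclear cells under superantigen stimulation.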

Chain of Tumor necrosis factor (Homo sapiens) (P01375 whole entry, looked up): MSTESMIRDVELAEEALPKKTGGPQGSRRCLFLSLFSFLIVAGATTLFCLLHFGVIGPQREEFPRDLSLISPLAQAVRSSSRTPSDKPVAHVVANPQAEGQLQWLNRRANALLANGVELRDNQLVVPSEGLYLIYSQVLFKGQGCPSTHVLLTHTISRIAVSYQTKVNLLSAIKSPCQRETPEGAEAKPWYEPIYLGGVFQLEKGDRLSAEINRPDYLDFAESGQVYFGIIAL

For orientation: AC50 means the concentration giving half of the maximal activity seen. Turning to `O=c1c(O)c(-c2ccc(O)c(O)c2)oc2cc(O)cc(O)c12`, the outcome was “inactive” in [1]; “inactive” in [3]; “inactive” in [4]; “inactive” in assay [5]; “inactive” in [6]; “inactive” with CD69, CD69 (gene 969). Also, the outcome in [7] was inactive. Moreover, the AC50 in assay [2] was 32.8 µM (active); with CD38, CD38 (gene 952), 29.9 µM (active); in the assay with CD40, CD40 (gene 958) it was 36 µM (active).

With `c1cc(-c2ccncc2)ccn1`, the result in assay [1], in [2], in assay [3], in [4], in [5] and in assay [6] was inactive. The outcome with CD38, CD38 (gene 952) is “inactive”; with CD40, CD40 (gene 958) it was “inactive”; in the assay with CD69, CD69 (gene 969) it was “inactive”; in assay [7], “inactive”.

On to `Nc1ccc2c(c1)C(=O)c1ccccc1C2=O`, for which the outcome in assay [1] was “inactive”; in [3], “inactive”; in [4], “inactive”; in assay [6] it was “inactive”; in the assay with CD38, CD38 (gene 952) it was “inactive”; in the assay with CD40, CD40 (gene 958) it was “inactive”. Moreover, the outcome was “inactive” with CD69, CD69 (gene 969) and “inactive” in [7]. For the same molecule, the AC50 is 3.36 µM (active) in assay [2] and 5.74 µM (active) in assay [5].

Regarding `Cc1cccc(C)c1O`, the outcome in assay [1] was “inactive”; in assay [3], “inactive”; in assay [4] it was “inactive”; in assay [5] it was “inactive”; in assay [6] it was “inactive”; with CD38, CD38 (gene 952) it was “inactive”. Besides, the outcome was “inactive” in the assay with CD40, CD40 (gene 958); “inactive” with CD69, CD69 (gene 969); “inactive” in assay [7]. In addition, the AC50 in [2] was 4.8 µM (active).

`CC(C)c1ccc(C(=O)N=C(N)N)cc1S(C)(=O)=O`: the result in [1], in [2], in assay [3], in [4], in assay [5] and in [6] was inactive. Moreover, the outcome in the assay with CD38, CD38 (gene 952) was “inactive”; in the assay with CD40, CD40 (gene 958), “inactive”; in assay [7] it was “inactive”.

In the case of `CNC(=O)[C@H]1O[C@@H](n2cnc3c(NCc4cc(Cl)ccc4OCc4cc(C)no4)ncnc32)[C@H](O)[C@@H]1N`, the result in assay [1], in assay [2], in [3], in assay [4], in assay [5] and in assay [6] was inactive. Also, the outcome in the assay with CD38, CD38 (gene 952) was “inactive”; with CD40, CD40 (gene 958) it was “inactive”; in assay [7], “inactive”.

As to `Cc1ccccc1Cl`, the result in [1], in assay [2], in assay [3], in assay [4], in assay [5] and in [6] was inactive. Further, the outcome with CD38, CD38 (gene 952) is “inactive”; in the assay with CD40, CD40 (gene 958) it was “inactive”; in the assay with CD69, CD69 (gene 969), “inactive”; in [7], “inactive”.

As to `C[Si]1(C)O[Si](C)(C)O[Si](C)(C)O[Si](C)(C)O1`, the outcome in assay [1], in assay [2], in assay [3], in [4], in assay [5] and in [6] was inactive. Also, the outcome with CD38, CD38 (gene 952) is “inactive”; with CD40, CD40 (gene 958), “inactive”; with CD69, CD69 (gene 969), “inactive”; in assay [7], “inactive”.

Turning to `CCCCCCCCCCCCCCCC`, the outcome in assay [1], in [2], in assay [3], in assay [4], in [5] and in assay [6] was inactive. For the same molecule, the outcome with CD38, CD38 (gene 952) was “inactive”; in the assay with CD40, CD40 (gene 958), “inactive”; in assay [7], “inactive”.

Consider `CCCCCCCCCCCC(=O)OC`, for which the result in [1], in assay [2], in assay [3], in assay [4], in [5] and in assay [6] was inactive. Besides, the outcome is “inactive” with CD38, CD38 (gene 952); “inactive” in the assay with CD40, CD40 (gene 958); “inactive” with CD69, CD69 (gene 969); “inactive” in assay [7].

With `CCCc1cc(=O)[nH]c(=S)[nH]1`, the result in assay [1], in assay [2], in assay [3], in assay [4], in [5] and in assay [6] was inactive. Besides, the outcome in the assay with CD38, CD38 (gene 952) is “inactive”; in the assay with CD40, CD40 (gene 958) it was “inactive”; with CD69, CD69 (gene 969), “inactive”; in assay [7], “inactive”.

With `CC(=O)C(C)=CC1C(C)=CCCC1(C)C` (stereo not drawn), the outcome in assay [1], in assay [2], in [3], in assay [4], in assay [5] and in assay [6] was inactive. Moreover, the outcome with CD38, CD38 (gene 952) is “inactive”; with CD40, CD40 (gene 958), “inactive”; in assay [7] it was “inactive”.

As for `Cc1oc(-c2ccccc2)nc1CCOc1cccc2c1ccn2CCC(=O)O`, the outcome in assay [1] is “inactive”; in assay [3], “inactive”; in [4], “inactive”; in [6], “inactive”; with CD38, CD38 (gene 952), “inactive”; in the assay with CD40, CD40 (gene 958), “inactive”. For the same molecule, in assay [7], the outcome was inactive. The AC50 in [2] was 5.34 µM (active); in assay [5] it was 0.655 µM (active).

For `CCCCOC(=O)CCCCCCCCC(=O)OCCCC`, the result in assay [1], in assay [2], in [3], in assay [4], in assay [5] and in [6] was inactive. The outcome is “inactive” with CD38, CD38 (gene 952); “inactive” in the assay with CD40, CD40 (gene 958); “inactive” with CD69, CD69 (gene 969); “inactive” in assay [7].

On to `COc1cc(S(=O)(=O)O)c(C)cc1N=Nc1c(O)ccc2cc(S(=O)(=O)O)ccc12`, for which the result in [1], in assay [2], in assay [3], in assay [4], in assay [5] and in assay [6] was inactive. In addition, the outcome in the assay with CD38, CD38 (gene 952) is “inactive”; with CD40, CD40 (gene 958), “inactive”; in the assay with CD69, CD69 (gene 969), “inactive”; in assay [7] it was “inactive”.

Regarding `Cc1ccc2ncccc2c1`, the outcome in assay [1], in assay [2], in [3], in assay [4], in assay [5] and in [6] was inactive. Besides, the outcome is “inactive” in the assay with CD38, CD38 (gene 952); “inactive” in the assay with CD40, CD40 (gene 958); “inactive” in assay [7].

As to `Cc1cc(=O)[nH]c(=S)[nH]1`, the outcome in assay [1], in assay [2], in [3], in assay [4], in assay [5] and in assay [6] was inactive. In addition, the outcome in the assay with CD38, CD38 (gene 952) is “inactive”; with CD40, CD40 (gene 958), “inactive”; in [7], “inactive”.

In the case of `CCCCC(CC)COC(=O)CC(C(=O)OCC(CC)CCCC)S(=O)(=O)O` (stereo not drawn), the half-maximal activity concentration (AC50) in assay [1] is 30.9 µM (active); in [3], 31.4 µM (active); in assay [4], 32 µM (active); in [6] it was 36.5 µM (active); with CD38, CD38 (gene 952) it was 35.3 µM (active); with CD40, CD40 (gene 958), 35.5 µM (active). In [7], the AC50 is 33 µM (active). Besides, the outcome in assay [2] and in assay [5] was inactive.

In the case of `Cc1cccc([N+](=O)[O-])c1C`, the result in [1], in assay [2], in assay [3], in [4], in [5] and in assay [6] was inactive. For the same molecule, the outcome is “inactive” in the assay with CD38, CD38 (gene 952); “inactive” with CD40, CD40 (gene 958); “inactive” in [7].

As for `Oc1ccc2c(c1)OC[C@@H](N1CCC(O)(c3ccc(F)cc3)CC1)[C@H]2O`, the outcome in assay [1], in assay [2], in assay [3], in [4], in assay [5] and in assay [6] was inactive. The outcome in the assay with CD38, CD38 (gene 952) was “inactive”; with CD40, CD40 (gene 958), “inactive”; in [7] it was “inactive”.

Regarding `CC(=O)Oc1ccccc1C(=O)O`, the outcome in assay [1] is “inactive”; in assay [3] it was “inactive”; in assay [4], “inactive”; in [5], “inactive”; in assay [6], “inactive”; in the assay with CD38, CD38 (gene 952), “inactive”. Further, the outcome with CD40, CD40 (gene 958) is “inactive”; in [7], “inactive”. In addition, the AC50 in [2] was 3.25 µM (active).

Regarding `COCCOC[C@H](CC1(C(=O)NC2CCC(C(=O)O)CC2)CCCC1)C(=O)Oc1ccc2c(c1)CCC2` (stereo partly drawn), the outcome in assay [1], in [2], in assay [3], in assay [4], in assay [5] and in [6] was inactive. The outcome with CD38, CD38 (gene 952) was “inactive”; in the assay with CD40, CD40 (gene 958), “inactive”; in assay [7] it was “inactive”.
